Source: PubChem BioAssay (NCI)
The panel holds about 83,000 compounds, 20% with a hit somewhere; the sample as a whole holds those more often.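 96-well plates, one dose, 48 hours. Percent growth reported; active if below 10.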 The source made the active and inactive calls.

Key:
Assay in all cases: NCI-60 one-dose screen, 48 h (100 = growth as untreated, 0 = no growth, -100 = all killed)
NCI-H226 lung = conditions: 10 µM unless noted
NCI-H322M lung = conditions: 10 µM unless noted
NCI-H460 lung = conditions: 10 µM unless noted
NCI-H522 lung = conditions: 10 µM
A549/ATCC NSCLC = conditions: 10 µM unless noted
786-0 renal = conditions: 10 µM unless noted
HOP-92 NSCLC = conditions: 10 µM
COLO 205 colon = conditions: 10 µM unless noted
HOP-62 NSCLC = conditions: 10 µM unless noted

Measured: growth

CC[C@H](Nc1ncnc2nc[nH]c12)c1nc2cccc(NCc3ccc(C(=O)NO)nc3)c2c(=O)n1-c1ccccc1
inactive: NCI-H226 lung 66.7% | NCI-H322M lung 77.7% | NCI-H460 lung 24.6% | NCI-H522 lung 22.9% | A549/ATCC NSCLC 68.2% | 786-0 renal 59.1%

O=C(/C=C1\C(=O)N(Cc2ccccc2)c2ccccc21)c1ccc(OCCN2CCCCC2)cc1
active: NCI-H522 lung -44.5% | 786-0 renal -74.3% | COLO 205 colon -34%
inactive: NCI-H226 lung 84.6% | NCI-H322M lung 92.6% | NCI-H460 lung 87.7% | HOP-92 NSCLC 10.7% | A549/ATCC NSCLC 83%

Nc1nc(-c2cccc(Br)c2)cc(-c2cc3ccccc3oc2=O)n1
inactive: NCI-H226 lung 91.5% | NCI-H322M lung 115% | HOP-62 NSCLC 90.9% | NCI-H460 lung 103% | A549/ATCC NSCLC 97.2% | 786-0 renal 105%

N=c1c2c(=O)n3c(nc2nc2sc4ccc(Cl)cc4n12)-c1ccccc1Sc1ccccc1-3
inactive: NCI-H226 lung 29.1% | NCI-H322M lung 16.4% | NCI-H460 lung 10.7% | NCI-H522 lung 12.9% | A549/ATCC NSCLC 22.4% | 786-0 renal 24.6% | COLO 205 colon 11.9%
active: HOP-92 NSCLC 6.89%

CCCCN(CCCC)CC(O)CN(CC)CC (centres undefined)
inactive: NCI-H226 lung 96.3% | NCI-H322M lung 97.6% | NCI-H460 lung 114% | HOP-92 NSCLC 93.4% | NCI-H522 lung 95.3% | A549/ATCC NSCLC 99% | 786-0 renal 104% | COLO 205 colon 99.3%

COC(=O)[C@H](Cc1cn(C)cn1)NC(=O)[C@H](CC(=O)OCc1ccccc1)NC(=O)Nc1cc(C(F)(F)F)cc(C(F)(F)F)c1
active: NCI-H226 lung -52.9% [100 µM] | NCI-H322M lung -96.7% [100 µM] | HOP-62 NSCLC -100% [100 µM] | NCI-H460 lung -62.8% [100 µM] | A549/ATCC NSCLC -80.9% [100 µM] | 786-0 renal -92% [100 µM] | COLO 205 colon -93.7% [100 µM]

C[C@]12CC[C@H]3[C@@H](CC[C@H]4C[C@@H](O)CC[C@@]43C)[C@@H]1CC(=O)C2
inactive: NCI-H226 lung 100% | NCI-H322M lung 106% | HOP-62 NSCLC 96.8% | A549/ATCC NSCLC 100% | 786-0 renal 107% | COLO 205 colon 101%

CCCCCCC(C(=O)OCC)(C(=O)OCC)C1CCCCCC1
inactive: NCI-H226 lung 99.6% | NCI-H322M lung 96.6% | HOP-62 NSCLC 91.9% | NCI-H460 lung 106% | A549/ATCC NSCLC 96% | 786-0 renal 115%

O=C1Nc2c(c(=O)n(-c3ccccc3)c3ccccc23)C(c2ccc(Cl)cc2)N1 (centres undefined)
inactive: NCI-H226 lung 99.2% | NCI-H322M lung 95.5% | HOP-62 NSCLC 84.2% | A549/ATCC NSCLC 76.2% | 786-0 renal 60.8% | COLO 205 colon 107%

NC(N)=N/N=C/c1cccc(Br)c1
inactive: NCI-H226 lung 88.7% | NCI-H322M lung 91.2% | NCI-H460 lung 104% | HOP-92 NSCLC 88.9% | NCI-H522 lung 100% | A549/ATCC NSCLC 98.8% | 786-0 renal 94.2% | COLO 205 colon 90.2%
